The source made the active and inactive calls.

Test [1] is described as follows: optical density shifts of acrAB sulA E. coli – strain DRC41, OD650, 48 h, E. coli filamentation inducer project, primary screen (AID 1152).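 Note: E. coli MC1000 strain DRC41 lacking acrAB efflux pump and sulA.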 The settings on record: higher = more signal, called active from +8 up or from −8 down.
A short description of test [2]: probe aLefty1 binding on compound microarray – biochemical, small-molecule microarray, 635/667 nm fluorescence, primary screen (AID 1153).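 Note: score merges spot fluorescence with signal-to-noise ratio from the scanned slide images.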 The note with it: higher = more signal.
The nature of test [3]: plasmodial surface anion channel blockers, osmotic lysis – cell-based, P. falciparum Indochina, OD700, 1 h, primary screen (AID 1154). The note with it: P. falciparum Indochina infected RBC osmotic lysis, higher = more signal, called active from +8 up or from −8 down.
Test [4] is described as follows: plasmodial surface anion channel blockers, osmotic lysis – cell-based, P. falciparum Indochina, OD700, 2 h, primary screen (AID 1155).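 Note: lysis reports solute entry through the parasite surface anion channel PSAC.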 The note with it: P. falciparum Indochina infected erythrocytes, higher = more signal, called active from +8 up or from −8 down.
Test [5] can be described thus: changes in parasitized red cell lysis, either direction – P. falciparum Indochina, OD700, 3 h, PSAC antagonist project, primary screen (AID 1156). The settings on record: P. falciparum-infected erythrocytes, osmotic lysis, higher = more signal, called active from +8 up or from −8 down.
Test [6] in a line: plasmodial surface anion channel blockers, osmotic lysis – cell-based, P. falciparum Indochina, OD700, 18 h, primary screen (AID 1157). The note with it: P. falciparum Indochina infected erythrocytes, osmotic lysis OD700, 18 h; higher = more signal, called active from +8 up or from −8 down.
A short description of test [7]: S6 kinase pathway phospho-S6 level changes – cell-based, A549, cytoblot, luminescence, serum-stimulated, primary screen (AID 1158).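 Note: serum-stimulated A549 lung adenocarcinoma cells; signal is phosphorylated S6 detected by cytoblot immunostaining with HRP secondary.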 The note with it: 5 h, higher = more signal.
The target in test [8] is NADPH oxidase 2 (Homo sapiens) (UniProt P04839). The test can be described thus: compounds shifting NOX2 Amplex Red fluorescence – cell-based, HEK293-NOX2, PMA-stimulated, NOX inhibitor project, primary screen (AID 1159). Note: test concentration not given here. The note with it: 45 min, higher = more signal, called active from +8 up or from −8 down.
For test [9], the target named is NADPH oxidase 4 (Homo sapiens) (UniProt Q9NPH5). The test can be described thus: compounds shifting NOX4 Amplex Red fluorescence – cell-based, HEK293-NOX4, tetracycline-induced, NOX inhibitor project, primary screen (AID 1160). The settings on record: HEK293-NOX4, Amplex Red H2O2 fluorescence, 45 min; higher = more signal, called active from +8 up or from −8 down.
For test [10], the target named is NADPH oxidase 5 (Homo sapiens) (UniProt Q96PH1). The test can be described thus: compounds shifting NOX5 Amplex Red fluorescence – cell-based, HEK293-NOX5, NOX inhibitor project, primary screen (AID 1161). The settings on record: HEK293-NOX5, ionomycin, 45 min, higher = more signal.
NADPH oxidase 5 (Homo sapiens), sequence (Q96PH1 whole entry, looked up): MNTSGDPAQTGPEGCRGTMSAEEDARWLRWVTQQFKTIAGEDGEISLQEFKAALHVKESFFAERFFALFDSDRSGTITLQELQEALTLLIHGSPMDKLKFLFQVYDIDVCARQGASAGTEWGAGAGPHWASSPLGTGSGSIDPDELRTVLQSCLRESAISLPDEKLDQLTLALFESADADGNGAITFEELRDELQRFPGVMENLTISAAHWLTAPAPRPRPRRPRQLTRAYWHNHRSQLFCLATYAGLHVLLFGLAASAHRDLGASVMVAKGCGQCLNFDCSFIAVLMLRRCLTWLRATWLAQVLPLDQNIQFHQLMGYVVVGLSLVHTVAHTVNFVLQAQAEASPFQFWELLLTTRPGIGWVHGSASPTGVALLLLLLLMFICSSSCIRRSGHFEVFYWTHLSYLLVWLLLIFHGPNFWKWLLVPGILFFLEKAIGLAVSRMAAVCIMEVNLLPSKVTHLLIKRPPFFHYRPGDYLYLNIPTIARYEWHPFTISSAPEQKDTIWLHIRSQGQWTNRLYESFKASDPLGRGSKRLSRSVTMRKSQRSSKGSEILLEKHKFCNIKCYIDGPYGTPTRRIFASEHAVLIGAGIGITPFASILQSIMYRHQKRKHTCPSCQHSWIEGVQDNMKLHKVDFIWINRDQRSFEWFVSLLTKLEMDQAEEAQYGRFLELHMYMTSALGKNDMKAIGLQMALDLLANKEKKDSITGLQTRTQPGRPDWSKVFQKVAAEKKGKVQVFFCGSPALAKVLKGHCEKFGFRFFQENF

NADPH oxidase 2 (Homo sapiens), sequence (P04839 whole entry, looked up): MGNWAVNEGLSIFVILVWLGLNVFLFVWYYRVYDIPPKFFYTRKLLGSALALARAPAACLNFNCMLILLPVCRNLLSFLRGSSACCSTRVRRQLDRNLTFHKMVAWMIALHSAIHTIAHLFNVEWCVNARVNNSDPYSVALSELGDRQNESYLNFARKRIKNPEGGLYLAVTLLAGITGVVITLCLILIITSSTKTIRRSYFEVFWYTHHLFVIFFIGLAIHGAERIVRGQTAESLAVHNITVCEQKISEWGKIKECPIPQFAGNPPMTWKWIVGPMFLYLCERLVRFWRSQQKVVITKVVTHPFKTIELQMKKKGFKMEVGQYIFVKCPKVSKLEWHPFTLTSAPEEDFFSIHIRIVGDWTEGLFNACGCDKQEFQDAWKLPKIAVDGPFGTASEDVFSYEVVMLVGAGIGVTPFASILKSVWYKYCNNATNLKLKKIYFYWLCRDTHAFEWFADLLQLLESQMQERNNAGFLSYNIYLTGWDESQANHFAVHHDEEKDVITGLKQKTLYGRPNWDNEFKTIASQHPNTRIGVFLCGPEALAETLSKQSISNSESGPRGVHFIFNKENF
NADPH oxidase 4 (Homo sapiens), sequence (Q9NPH5 whole entry, looked up): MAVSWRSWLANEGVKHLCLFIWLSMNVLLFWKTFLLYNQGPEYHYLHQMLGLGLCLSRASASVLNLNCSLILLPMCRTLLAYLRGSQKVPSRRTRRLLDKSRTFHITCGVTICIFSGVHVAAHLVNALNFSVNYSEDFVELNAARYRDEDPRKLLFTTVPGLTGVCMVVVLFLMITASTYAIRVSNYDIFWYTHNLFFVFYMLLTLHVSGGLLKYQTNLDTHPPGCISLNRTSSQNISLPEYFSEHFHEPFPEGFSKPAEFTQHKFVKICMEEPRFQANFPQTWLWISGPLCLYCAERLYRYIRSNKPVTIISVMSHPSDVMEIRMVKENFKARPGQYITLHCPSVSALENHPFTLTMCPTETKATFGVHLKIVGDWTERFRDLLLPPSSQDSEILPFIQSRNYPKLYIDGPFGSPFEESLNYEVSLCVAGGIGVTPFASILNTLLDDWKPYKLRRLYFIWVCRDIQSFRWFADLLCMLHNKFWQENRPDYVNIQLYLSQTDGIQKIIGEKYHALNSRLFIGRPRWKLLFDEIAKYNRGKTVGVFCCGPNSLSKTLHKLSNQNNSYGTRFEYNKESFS

Consider `CC(C)N1C(=O)c2ccccc2[C@@H](C(=O)NC2CC2)[C@@H]1c1ccc(CO)cc1`, for which the z-score in test [1] is 0.258 (inactive); in test [3] it was 2.06 (inactive); in test [4], -0.0507 (inactive); in test [5], -0.0836 (inactive); in [6], -0.307 (inactive); in [7], 0.167. Besides, the z-score in test [8] was 0.393 (inactive); in test [9], 0.708 (inactive); in test [10], 0.442. Moreover, in test [2], the composite z-score came out at 0.007.
`COc1ccc([Si](C)(C)[C@@H]2[C@@H](CCn3cc([C@H](O)c4ccccc4)nn3)O[C@]3(C(=O)N(Cc4ccc(N5CCC5=O)cc4)c4ccccc43)[C@H]2C)cc1`: the z-score in test [1] is 0.893 (inactive); in test [3], 18.8 (active); in [4], 4.31 (inactive); in [5] it was 1.66 (inactive); in test [6] it was 1.19 (inactive); in test [7], 0.759. Further, the z-score in test [8] was 0.193 (inactive); in [9], 1.08 (inactive); in test [10], 1.7. Besides, in [2], the composite z-score is -0.696.
For the molecule `COC(=O)C(CC#Cc1ccc2c(c1)[C@]1(C(=O)N2)[C@H](C(=O)N2CCN(c3ncccn3)CC2)[C@H]2C(=O)O[C@H](c3ccccc3)[C@H](c3ccccc3)N2[C@@H]1c1ccc(OCCO)cc1)C(=O)OC`, the z-score in test [1] is 0.454 (inactive); in [3], 11 (active); in test [4], 2.86 (inactive); in test [5], 1.03 (inactive); in test [6], 1.4 (inactive); in [7] it was 0.311. For the same molecule, the z-score was 1.36 (inactive) in test [8], 0.504 (inactive) in test [9] and 1.53 in [10]. In addition, the composite z-score in test [2] was found to be 0.2.
In the case of `CCOC(=O)C1=C[C@@H](c2ccccc2)N(S(=O)(=O)c2ccc(C)cc2)[C@H]1c1ccccc1Cl`, the z-score in test [1] is -1.18 (inactive); in test [3] it was 1.35 (inactive); in [4], 1.16 (inactive); in test [5], -0.0415 (inactive); in [6], 0.805 (inactive); in [7], -0.48. In addition, the z-score is 0.574 (inactive) in test [8], 0.138 (inactive) in [9] and 0.405 in test [10]. Also, the composite z-score in [2] was determined as 0.138.
Regarding `C=CC[C@@]1(C(=O)N2CCOCC2)N=C(c2ccc(OCCCO)cc2)O[C@@H]1c1ccccc1CN=[N+]=[N-]`, the z-score in test [1] was -0.124 (inactive); in [3], 21.5 (active); in test [4], 4.83 (inactive); in test [5], 1.61 (inactive); in [6], 0.986 (inactive); in test [7], 0.36. Moreover, the z-score in [8] was -0.305 (inactive); in test [9], 0.645 (inactive); in [10] it was -1.07. In test [2], this molecule displayed a composite z-score of 0.789.
Turning to `C=CCOC(=O)[C@H]1[C@@H]2C(=O)O[C@@H](c3ccccc3)[C@@H](c3ccccc3)N2[C@@H](c2ccc(OCCOC(=O)[C@H]3C[C@H]4C(=O)N[C@@H](CCCCNC(C)=O)C(=O)N4[C@H]3c3ccc(O)cc3)cc2)[C@]12C(=O)Nc1ccccc12`, the z-score in test [1] was 3.24 (inactive); in [3], 1.59 (inactive); in test [4] it was 0.512 (inactive); in [5], -0.821 (inactive); in test [6], -0.927 (inactive); in test [7], 1.4. Besides, the z-score in test [8] was 1.89 (inactive); in test [9], 1.44 (inactive); in [10], 1.04. The same molecule yielded a composite z-score in test [2] of 0.026.
As for `C=CCC(OC(C)=O)[C@@H]1[C@@H](N(Cc2cccc3ccccc23)C(=O)Cc2ccc(F)cc2)c2cc(OCCCO)ccc2N1C(=O)c1ccc2ccccc2n1` (stereo not given in full), the z-score in test [1] is 0.518 (inactive); in test [3], 1.05 (inactive); in test [4], 0.167 (inactive); in test [5], -0.315 (inactive); in test [6], 0.0897 (inactive); in [7] it was 0.103. Moreover, the z-score in test [8] is -0.126 (inactive); in [9], 0.619 (inactive); in test [10], 1.94. In test [2], this molecule showed a composite z-score of 0.0477.
Consider `O=C(N1CCCCC1)[C@@]1(CCS(=O)(=O)c2ccccc2)COC(c2ccc(OCCCO)cc2)=N1`, for which the z-score in test [1] is 0.641 (inactive); in test [3] it was 27.3 (active); in test [4], 21.1 (active); in test [5], 2.47 (inactive); in test [6], 2.93 (inactive); in [7], -0.436. Also, the values for the z-score in test [8], in test [9] and in test [10] were -1.53 (inactive), 0.675 (inactive) and 0.885, respectively. In [2], this molecule gave a composite z-score of 0.457.
Regarding `OCC1CC(c2ccccc2)=NO1` (stereo not given), the z-score in test [1] was 0.727 (inactive); in test [3] it was 5.51 (inactive); in [4] it was 0.623 (inactive); in test [5] it was -0.182 (inactive); in test [6] it was 0.206 (inactive); in [7] it was 0.137. The z-score in test [8] is -1.17 (inactive); in test [9], -0.137 (inactive); in test [10], 0.273. This molecule also showed a composite z-score in [2] of 0.0278.
For `CC(CO)N1C(=O)[C@@H]2[C@H]3C(=O)OCC=C[C@H]3OC23C=CCN(C(C)(C)C)C(=O)[C@@H]13` (stereo not given in full), the z-score in test [1] is -0.771 (inactive); in test [3], 0.16 (inactive); in test [4] it was -0.0471 (inactive); in test [5], -0.0717 (inactive); in [6] it was -0.23 (inactive); in [7], -0.105. Further, the z-score in [8] was 0.566 (inactive); in test [9], 0.401 (inactive); in test [10] it was 1.43. The molecule further returned a composite z-score in [2] of -0.407.
For `CCOC(=O)c1ccc(NC(=O)O[C@H]2[C@H](OC(=O)Nc3ccc4c(c3)OCO4)[C@@H](OC(=O)Nc3ccc4c(c3)OCO4)[C@@H](OC)O[C@@H]2CO)cc1`, the z-score in test [1] is 0.113 (inactive); in [3], 10.4 (active); in test [4] it was 1.31 (inactive); in test [5], 0.843 (inactive); in [6], 0.593 (inactive); in test [7], 0.0796. The z-score was -3.35 (inactive) in test [8], -0.689 (inactive) in test [9] and -1.77 in [10]. Also, the composite z-score in test [2] is 0.325.
For `O=C(NCc1ccccc1)[C@@H]1c2ccccc2C(=O)N(Cc2ccccc2C(F)(F)F)[C@H]1c1ccc(CO)cc1`, the z-score in test [1] was 0.546 (inactive); in test [3] it was 3.68 (inactive); in test [4], 0.75 (inactive); in [5], 1.53 (inactive); in test [6], 0.207 (inactive); in test [7], 0.0835. The z-score was -1.13 (inactive) in [8], 0.914 (inactive) in test [9] and -0.366 in test [10]. The composite z-score in test [2] was -0.0731.
For the molecule `CCCCO[C@H]1C[C@H]2C(I)=C[C@@H]1C(=O)[C@]21CO1`, the z-score in test [1] is -1.55 (inactive); in test [3], -0.0445 (inactive); in [4], 0.18 (inactive); in test [5] it was -0.163 (inactive); in [6] it was -0.16 (inactive); in [7], -0.408. Also, the z-score is 0.0778 (inactive) in test [8], 0.609 (inactive) in test [9] and -0.383 in test [10]. This molecule gave a composite z-score in test [2] of -0.369.

The values above are taken from PubChem BioAssay.
